Reference: the supplement of paper PMC11732987, “Enantioselective OTUD7B fragment discovery through chemoproteomics screening and high-throughput optimisation” (Communications Chemistry, 2025)
Values without a mark were called inactive.

How the values were obtained:
Experiment in all cases: log2 ratio of Biotin-Ahx-Ub-VS probe labelling (fragment/DMSO); higher = less target engagement (more negative = stronger competition), active = hit call of the paper (q ≤ 0.05, log2 ratio ≤ -1)
Conditions in all cases: compound concentration: 200 uM; treatment time: 3 h
[1] = target: T1, OTUD6B (UniProt Q8N6M0)
T1 sequence (whole entry): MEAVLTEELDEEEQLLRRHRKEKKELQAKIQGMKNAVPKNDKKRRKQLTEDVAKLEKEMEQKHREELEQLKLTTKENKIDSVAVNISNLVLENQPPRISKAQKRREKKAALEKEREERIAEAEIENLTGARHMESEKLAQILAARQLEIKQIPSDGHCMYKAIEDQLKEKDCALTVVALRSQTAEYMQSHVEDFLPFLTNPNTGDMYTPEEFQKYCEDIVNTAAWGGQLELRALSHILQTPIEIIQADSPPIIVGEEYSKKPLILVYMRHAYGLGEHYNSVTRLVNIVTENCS
Method in brief: (§1)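 Fragment (200 µM) or vehicle was incubated for 3 h with triplicate HEK293T lysate samples of 495 µg, which were then treated with Biotin-Ahx-Ub-VS at 0.5 µM final for 1 h. Labelled DUBs were enriched on NeutrAvidin, digested with LysC and trypsin, and analysed by diaPASEF LC-MS/MS. Values are average log2 fragment/vehicle ratios from an unpaired t-test on global-median-normalised Spectronaut label-free quantities, using proteins with ≥2 unique peptides.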

[2] = target: T2, OTUD7B (UniProt Q6GQQ9)
T2 sequence (whole entry): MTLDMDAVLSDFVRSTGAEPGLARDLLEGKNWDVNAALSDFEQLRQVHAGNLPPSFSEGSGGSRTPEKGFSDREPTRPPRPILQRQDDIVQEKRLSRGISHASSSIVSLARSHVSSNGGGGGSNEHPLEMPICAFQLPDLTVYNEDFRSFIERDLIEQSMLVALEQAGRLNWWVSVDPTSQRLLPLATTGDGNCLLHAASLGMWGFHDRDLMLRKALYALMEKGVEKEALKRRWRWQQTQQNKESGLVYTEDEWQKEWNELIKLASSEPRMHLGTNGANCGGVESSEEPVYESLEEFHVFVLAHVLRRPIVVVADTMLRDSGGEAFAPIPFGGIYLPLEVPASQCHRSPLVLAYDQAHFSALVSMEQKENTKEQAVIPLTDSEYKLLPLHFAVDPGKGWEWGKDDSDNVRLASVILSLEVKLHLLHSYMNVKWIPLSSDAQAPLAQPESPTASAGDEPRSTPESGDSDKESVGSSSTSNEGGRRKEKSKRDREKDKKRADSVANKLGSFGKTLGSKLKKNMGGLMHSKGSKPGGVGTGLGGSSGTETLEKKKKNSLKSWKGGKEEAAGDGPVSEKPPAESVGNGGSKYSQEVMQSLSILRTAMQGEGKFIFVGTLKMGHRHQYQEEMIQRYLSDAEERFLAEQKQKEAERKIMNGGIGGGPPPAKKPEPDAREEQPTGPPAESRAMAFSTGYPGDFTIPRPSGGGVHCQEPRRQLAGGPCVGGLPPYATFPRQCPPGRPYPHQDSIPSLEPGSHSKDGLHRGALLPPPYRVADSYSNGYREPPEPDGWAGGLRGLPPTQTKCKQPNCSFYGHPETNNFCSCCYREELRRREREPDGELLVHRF
Method in brief: as §1

[3] = target: PRPF8 (UniProt Q6P2Q9)
Method in brief: as §1

[4] = target: T3, PSMD7 (UniProt P51665)
T3 sequence (whole entry): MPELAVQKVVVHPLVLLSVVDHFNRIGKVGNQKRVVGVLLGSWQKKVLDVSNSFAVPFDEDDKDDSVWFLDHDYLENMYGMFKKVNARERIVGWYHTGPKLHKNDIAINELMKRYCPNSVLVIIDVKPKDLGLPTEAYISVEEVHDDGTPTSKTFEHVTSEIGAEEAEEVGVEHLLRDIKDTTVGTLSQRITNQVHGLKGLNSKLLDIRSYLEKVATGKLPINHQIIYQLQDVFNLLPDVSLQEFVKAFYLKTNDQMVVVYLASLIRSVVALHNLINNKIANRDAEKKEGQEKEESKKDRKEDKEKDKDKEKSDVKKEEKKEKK
Method in brief: as §1

[5] = target: UCHL1 (UniProt P09936)
UCHL1, sequence (P09936 whole entry, looked up): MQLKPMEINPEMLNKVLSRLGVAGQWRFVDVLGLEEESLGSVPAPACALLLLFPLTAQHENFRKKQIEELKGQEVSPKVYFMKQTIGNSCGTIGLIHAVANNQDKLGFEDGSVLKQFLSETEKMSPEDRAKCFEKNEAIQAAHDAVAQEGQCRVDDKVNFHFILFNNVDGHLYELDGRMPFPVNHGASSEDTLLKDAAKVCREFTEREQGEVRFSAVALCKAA
Method in brief: as §1

[6] = target: T4, UCHL3 (UniProt P15374)
T4 sequence (whole entry): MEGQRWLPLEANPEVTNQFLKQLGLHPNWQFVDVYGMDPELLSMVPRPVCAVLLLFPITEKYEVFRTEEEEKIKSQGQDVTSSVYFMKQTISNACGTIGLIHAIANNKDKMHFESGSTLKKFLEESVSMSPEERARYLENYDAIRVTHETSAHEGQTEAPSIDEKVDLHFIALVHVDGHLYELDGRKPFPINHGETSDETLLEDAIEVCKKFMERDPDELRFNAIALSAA
Method in brief: as §1

[7] = target: T5, UCHL5 (UniProt Q9Y5K5)
T5 sequence (whole entry): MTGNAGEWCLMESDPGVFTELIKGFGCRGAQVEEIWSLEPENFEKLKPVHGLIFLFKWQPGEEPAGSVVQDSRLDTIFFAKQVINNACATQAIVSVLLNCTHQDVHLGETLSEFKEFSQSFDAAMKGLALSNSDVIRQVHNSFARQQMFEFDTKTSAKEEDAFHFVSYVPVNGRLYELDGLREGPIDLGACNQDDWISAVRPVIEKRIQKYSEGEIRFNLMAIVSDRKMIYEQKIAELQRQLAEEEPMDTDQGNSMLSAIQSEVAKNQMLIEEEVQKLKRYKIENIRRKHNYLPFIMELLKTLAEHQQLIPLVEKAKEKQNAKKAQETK
Method in brief: as §1

[8] = target: USP10 (UniProt Q14694)
USP10, sequence (Q14694 whole entry): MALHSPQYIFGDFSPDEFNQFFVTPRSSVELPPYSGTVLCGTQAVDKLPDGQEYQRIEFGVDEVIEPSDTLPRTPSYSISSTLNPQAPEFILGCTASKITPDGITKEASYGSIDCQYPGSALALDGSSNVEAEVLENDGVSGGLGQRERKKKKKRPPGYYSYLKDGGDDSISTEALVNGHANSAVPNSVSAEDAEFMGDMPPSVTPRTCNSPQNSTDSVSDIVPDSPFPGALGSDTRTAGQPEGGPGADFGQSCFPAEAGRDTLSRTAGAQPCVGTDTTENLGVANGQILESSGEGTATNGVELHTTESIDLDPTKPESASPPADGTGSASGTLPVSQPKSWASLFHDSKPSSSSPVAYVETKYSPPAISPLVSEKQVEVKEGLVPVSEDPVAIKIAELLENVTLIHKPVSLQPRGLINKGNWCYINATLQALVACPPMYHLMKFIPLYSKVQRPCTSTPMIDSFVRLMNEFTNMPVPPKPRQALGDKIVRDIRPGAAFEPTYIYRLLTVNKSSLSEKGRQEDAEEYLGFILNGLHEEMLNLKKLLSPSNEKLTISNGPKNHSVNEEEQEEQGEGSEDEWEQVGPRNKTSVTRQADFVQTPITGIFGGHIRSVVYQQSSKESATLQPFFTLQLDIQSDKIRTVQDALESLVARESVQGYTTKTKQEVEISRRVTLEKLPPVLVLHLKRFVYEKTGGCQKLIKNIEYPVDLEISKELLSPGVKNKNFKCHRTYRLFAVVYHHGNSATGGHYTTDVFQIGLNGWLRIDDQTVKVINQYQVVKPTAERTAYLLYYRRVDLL
Method in brief: as §1

[9] = target: T6, USP15 (UniProt Q9Y4E8)
T6 sequence (whole entry): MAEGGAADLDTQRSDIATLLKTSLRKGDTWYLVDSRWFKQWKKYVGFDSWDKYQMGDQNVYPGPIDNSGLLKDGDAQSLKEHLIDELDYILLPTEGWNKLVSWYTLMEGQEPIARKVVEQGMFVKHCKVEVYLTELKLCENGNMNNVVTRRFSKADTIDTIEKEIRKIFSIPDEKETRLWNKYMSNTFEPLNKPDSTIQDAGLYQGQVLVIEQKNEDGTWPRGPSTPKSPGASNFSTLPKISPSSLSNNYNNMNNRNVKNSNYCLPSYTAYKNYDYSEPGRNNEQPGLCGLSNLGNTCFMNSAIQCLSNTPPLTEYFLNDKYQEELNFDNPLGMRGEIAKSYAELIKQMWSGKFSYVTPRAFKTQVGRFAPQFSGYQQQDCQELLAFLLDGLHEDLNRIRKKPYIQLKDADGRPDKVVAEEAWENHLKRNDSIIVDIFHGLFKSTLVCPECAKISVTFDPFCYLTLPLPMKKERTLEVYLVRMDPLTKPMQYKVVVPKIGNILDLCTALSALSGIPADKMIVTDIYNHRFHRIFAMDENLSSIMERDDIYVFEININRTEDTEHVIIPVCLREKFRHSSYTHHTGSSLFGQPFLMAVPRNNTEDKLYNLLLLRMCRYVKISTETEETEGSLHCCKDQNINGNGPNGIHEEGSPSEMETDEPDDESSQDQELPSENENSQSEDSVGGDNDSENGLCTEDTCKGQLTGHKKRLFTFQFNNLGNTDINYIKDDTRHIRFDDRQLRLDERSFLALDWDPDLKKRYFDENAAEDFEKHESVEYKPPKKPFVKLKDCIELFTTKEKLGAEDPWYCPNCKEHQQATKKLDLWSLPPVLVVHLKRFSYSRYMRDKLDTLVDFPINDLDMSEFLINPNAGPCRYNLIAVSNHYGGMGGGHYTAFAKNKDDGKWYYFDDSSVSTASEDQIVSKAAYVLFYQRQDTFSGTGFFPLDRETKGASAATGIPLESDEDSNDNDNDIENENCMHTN
Method in brief: as §1

[10] = target: USP16 (UniProt Q9Y5T5)
USP16, sequence (Q9Y5T5 whole entry, looked up): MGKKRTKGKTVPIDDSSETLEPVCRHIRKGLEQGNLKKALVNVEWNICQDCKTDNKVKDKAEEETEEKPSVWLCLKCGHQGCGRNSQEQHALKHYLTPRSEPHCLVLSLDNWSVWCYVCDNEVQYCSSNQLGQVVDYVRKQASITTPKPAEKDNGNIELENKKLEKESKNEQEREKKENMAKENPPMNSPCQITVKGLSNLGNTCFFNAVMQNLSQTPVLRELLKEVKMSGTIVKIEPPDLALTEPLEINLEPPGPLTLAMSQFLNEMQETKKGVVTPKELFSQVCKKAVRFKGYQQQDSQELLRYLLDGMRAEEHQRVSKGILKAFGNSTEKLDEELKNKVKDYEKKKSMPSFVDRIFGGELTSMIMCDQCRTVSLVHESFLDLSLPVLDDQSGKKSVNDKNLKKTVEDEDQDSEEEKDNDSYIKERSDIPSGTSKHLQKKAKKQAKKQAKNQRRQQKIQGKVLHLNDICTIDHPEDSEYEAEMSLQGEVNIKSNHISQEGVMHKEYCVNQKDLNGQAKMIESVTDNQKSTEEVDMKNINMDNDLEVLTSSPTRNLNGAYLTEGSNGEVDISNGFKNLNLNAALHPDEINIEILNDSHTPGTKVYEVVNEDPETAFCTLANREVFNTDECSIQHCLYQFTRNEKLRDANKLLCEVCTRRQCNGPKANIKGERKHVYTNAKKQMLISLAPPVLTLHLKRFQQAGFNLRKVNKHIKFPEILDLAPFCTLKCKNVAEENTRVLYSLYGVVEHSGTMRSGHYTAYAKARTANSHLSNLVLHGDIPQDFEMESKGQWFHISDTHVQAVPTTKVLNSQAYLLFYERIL
Method in brief: as §1

O=C(CCl)N1CCCC2CCCCC21 (stereo not given)
log2 ratio of Biotin-Ahx-Ub-VS probe labelling [1]: 0.111 | log2 ratio of Biotin-Ahx-Ub-VS probe labelling [2]: -0.246 | log2 ratio of Biotin-Ahx-Ub-VS probe labelling [3]: 0.0617 | log2 ratio of Biotin-Ahx-Ub-VS probe labelling [4]: -0.09 | log2 ratio of Biotin-Ahx-Ub-VS probe labelling [5]: -1.06 (active) | log2 ratio of Biotin-Ahx-Ub-VS probe labelling [6]: 0.0783 | log2 ratio of Biotin-Ahx-Ub-VS probe labelling [7]: -0.193 | log2 ratio of Biotin-Ahx-Ub-VS probe labelling [8]: -0.167 | log2 ratio of Biotin-Ahx-Ub-VS probe labelling [9]: -0.1 | log2 ratio of Biotin-Ahx-Ub-VS probe labelling [10]: -0.257
